# Assay results reported in PubChem BioAssay.
# Activity calls are given as the source filed them.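 Rule for the calls, unless noted: active = inhibition at or above 50% at 10 µM; inactive = inhibition below 50%.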
# What was measured:
# [1] = inhibitors of TNFa-induced NFkB p65 translocation, primary screen, imaging, HUVEC, MLSMR starter and 10KST1 sets (AID 438;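 active = inhibition above 20% together with a positive visual image hit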;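 note: compound added about 3h40 before a 20 min TNFalpha stimulation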;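 for inhibition: signal is the nuclear over cytoplasmic p65 intensity ratio per well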); conditions: HUVEC TNFa-induced p65 nuclear translocation; cell count: measured here: nuclei count (cytotoxicity indicator), at 2.08 µM; inhibition: at 2 µM, stronger effect = higher value, 0% TNFa-plus-vehicle, 100% no-TNFa wells
# [2] = reduction of polyQ htt aggregates in cells – imaging, exon1htt(103Q)mCFP cells, high-content imaging, primary screen (AID 483;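 active = visual image review flags a hit and inhibition of aggregation exceeds 20%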;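 note: compound exposure lasted 3 days before fixation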;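 for nuclei count: percent of the per-plate median nuclei count of sample wells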); conditions: exon1htt(103Q)mCFP cell line, aggregate imaging, at 2 µM; inhibition of aggregation: stronger effect = higher value; nuclei count: measured here: cell count, toxicity
# [3] = endothelial E-selectin expression blockers – imaging, HUVEC, immunofluorescence, MLSMR starter and 10KST1 sets, primary screen (AID 487;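 active = visually confirmed hit in the image check and inhibition above 20%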;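 for inhibition: signal is fraction of cell area covered by stained E-selectin grains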;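 for nuclei count: 100% = median nuclei count of all wells on the same plate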); conditions: HUVEC TNFalpha-induced E-selectin immunofluorescence imaging, at 2 µM; inhibition: stronger effect = higher value; nuclei count: measured here: cell number, toxicity
# [4] = target: Voltage-gated potassium channel subunit beta-2 (Rattus norvegicus) (UniProt P62483); assay: inhibitors of rat Kvbeta2 reductase activity – biochemical, NADPH fluorescence, primary screen (AID 622;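 active = fluorescence slope higher than the sample average by over 3 SD, cut at about -0.22 in these data, passing the limit was not always enough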;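 note: slope of raw intensity against log time taken from 70 to 1610 s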); conditions: recombinant KvBeta, 4-cyanobenzaldehyde reduction, at 10 µM, stronger effect = higher value
# [5] = target: Voltage-gated potassium channel subunit beta-2 (Rattus norvegicus) (UniProt P62483); assay: enhancers of rat Kvbeta2 NADPH turnover – biochemical, NADPH fluorescence, primary screen (AID 623;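 active = NADPH fluorescence slope more negative than the mean of all samples by about 3 SD, 99.7% confidence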;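 note: fluorescence intensity change per second fitted from 20 to 320 s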); conditions: Recombinant KvBeta, NADPH fluorescence decrease slope, 10 min; at 10 µM; stronger effect = lower value
# [6] = target: Alpha-2C adrenergic receptor (Homo sapiens) (UniProt P18825); assay: compounds altering alpha2C-coupled GIRK flux – cell-based, HEK293 alpha2C/GIRK1/2, thallium flux, primary screen (AID 624;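 active = fluorescence slope after compound addition differing from the mean of all screened samples at 99.7% confidence, in either direction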;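 note: slope of fluorescence ratio to pre-addition baseline per second over 15 to 24 s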); conditions: thallium flux BTC fluorescence, at 10 µM, actives lie on both sides
# [7] = blockers of RIG-like receptor reporter activation – cell-based, Sendai virus stimulus, luciferase, 10K MLSCN set, TLR/RLR signaling modifier project, primary screen (AID 602276); conditions: HEK293 RL24 IRF3 luciferase reporter, at 10 µM, stronger effect = higher value;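 note: firefly luciferase from ISG56 promoter only with Renilla not read in this screen; 0% = Sendai virus plus DMSO and 100% = medium plus DMSO without virus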
# [8] = TLR3 IRF3 reporter activation blockers – cell-based, poly I:C stimulus, luciferase, 10K MLSCN set, primary screen (AID 602277;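 active = inhibition of the reporter signal at or above 50%; inactive = inhibition below 50%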); conditions: HEK293-TLR3 RL24 IRF3 luciferase reporter, at 10 µM, stronger effect = higher value
# Sequence of Voltage-gated potassium channel subunit beta-2 (Rattus norvegicus) (P62483 whole entry, looked up): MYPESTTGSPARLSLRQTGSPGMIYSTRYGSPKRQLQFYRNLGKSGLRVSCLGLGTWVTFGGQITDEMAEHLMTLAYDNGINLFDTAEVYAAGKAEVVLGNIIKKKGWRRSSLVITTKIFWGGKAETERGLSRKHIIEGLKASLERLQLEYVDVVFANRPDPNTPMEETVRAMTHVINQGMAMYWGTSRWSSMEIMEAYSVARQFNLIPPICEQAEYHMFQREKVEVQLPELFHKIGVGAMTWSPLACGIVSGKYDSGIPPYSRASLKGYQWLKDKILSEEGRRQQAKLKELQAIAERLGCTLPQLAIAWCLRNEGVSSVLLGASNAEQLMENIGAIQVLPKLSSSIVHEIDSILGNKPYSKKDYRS
# Sequence of Alpha-2C adrenergic receptor (Homo sapiens) (P18825 whole entry, looked up): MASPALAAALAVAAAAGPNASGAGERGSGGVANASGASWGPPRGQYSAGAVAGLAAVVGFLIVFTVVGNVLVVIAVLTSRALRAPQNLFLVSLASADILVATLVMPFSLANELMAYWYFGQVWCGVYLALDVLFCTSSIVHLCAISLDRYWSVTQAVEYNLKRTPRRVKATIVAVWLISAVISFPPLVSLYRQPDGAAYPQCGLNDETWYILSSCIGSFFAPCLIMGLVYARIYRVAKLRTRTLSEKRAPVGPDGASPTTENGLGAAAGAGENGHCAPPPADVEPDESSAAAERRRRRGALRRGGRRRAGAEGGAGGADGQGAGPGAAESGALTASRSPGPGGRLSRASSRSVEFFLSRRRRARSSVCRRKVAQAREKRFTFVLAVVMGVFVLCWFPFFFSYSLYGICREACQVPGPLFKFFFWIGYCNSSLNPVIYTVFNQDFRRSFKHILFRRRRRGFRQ
SMILES,cell count [1],inhibition [1],inhibition of aggregation [2],nuclei count [2] [%],inhibition [3],nuclei count [3] [%],fluorescence slope [4],NADPH fluorescence slope [5],slope [6],inhibition [7],inhibition [8]
O=c1[nH]c(NCc2ccco2)nnc1Cc1ccccc1Cl,643,1.8% (inactive),-15.1% (inactive),111,-18.6% (inactive),124,-0.515 (inactive),-0.000182 (inactive),0.0051 (inactive),6.89% (inactive),40.7% (inactive)
COc1ccc(C2=NOC(C(=O)NC3CCCCC3)C2)cc1OC (stereo not given),832,-14.3% (inactive),1.9% (inactive),104,-84.9% (inactive),96.1,-0.547 (inactive),-4.1e-05 (inactive),0.00464 (inactive),14.9% (inactive),20.1% (inactive)
CCSc1cc(C2C(C(=O)OC)=C(C)NC3=C2C(=O)CCC3)c(C)o1 (stereo not given),737,-6.1% (inactive),8.4% (inactive),96.3,-52.7% (inactive),129,-0.593 (inactive),-2.7e-05 (inactive),0.00339 (inactive),16.1% (inactive),22.6% (inactive)
CC1CCN(c2nc3c(c(=O)n(C)c(=O)n3C)n2Cc2ccccc2)CC1,666,-3.5% (inactive),-14.9% (inactive),83.4,-81.5% (inactive),139,-0.39 (inactive),-6.1e-06 (inactive),0.00388 (inactive),12.3% (inactive),15.2% (inactive)
Cc1coc2cc3oc(=O)c4c(c3cc12)CCC4,714,6.7% (inactive),-13.1% (inactive),59.7,-48.2% (inactive),135,-0.566 (inactive),-1.8e-05 (inactive),0.00717 (inactive),-1.57% (inactive),-5.8% (inactive)
CC(C)N1C(=O)C2C(C(=O)NC3CCCCC3)C3C=CC2(O3)C1C(=O)NC1CCCC1 (stereo not given),371,4.3% (inactive),23% (inactive),101,-58.1% (inactive),101,-0.366 (inactive),3.1e-05 (inactive),0.00675 (inactive),8.4% (inactive),18.1% (inactive)
Clc1ccc(-n2nnnc2Sc2ncnc3sccc23)cc1,530,-9% (inactive),-12.2% (inactive),107,-12.2% (inactive),122,-0.528 (inactive),-4.1e-05 (inactive),0.00502 (inactive),5.22% (inactive),66.8% (active)
COc1ccc(N2C(=O)CC(N3CCCC4CCCCC43)C2=O)cc1 (stereo not given),577,-11.4% (inactive),3.7% (inactive),107,-13.4% (inactive),79.8,-0.423 (inactive),-3.7e-05 (inactive),0.00354 (inactive),8.26% (inactive),35.7% (inactive)
CCn1c(SCC(=O)Nc2ccc3c(c2)OCO3)nnc1-c1ccccc1O,468,-6.3% (inactive),2% (inactive),113,-143% (inactive),151,-0.5 (inactive),-5.6e-05 (inactive),0.0056 (inactive),11.9% (inactive),0.128% (inactive)
Cc1cc(C)cc(NC(=O)C2CCCN(S(=O)(=O)c3cnc[nH]3)C2)c1 (stereo not given),595,17.2% (inactive),-39.1% (inactive),97.1,-30% (inactive),124,-0.523 (inactive),1.2e-05 (inactive),0.00642 (inactive),14.1% (inactive),33.8% (inactive)
O=S1(=O)N=C(Nc2nc3c(s2)CCCC3)c2ccccc21,319,-4.2% (inactive),5% (inactive),102,-33.1% (inactive),111,-0.468 (inactive),5.2e-05 (inactive),0.00562 (inactive),-62.5% (inactive),-97.7% (inactive)
CCOC(=O)CN1CC23C=CC(O2)C(C(=O)Nc2ccc(OCC)cc2)C3C1=O (stereo not given),615,0.7% (inactive),-10.5% (inactive),112,-5.7% (inactive),106,-0.517 (inactive),-1.3e-05 (inactive),0.00673 (inactive),7.04% (inactive),15.5% (inactive)
CCOc1cccc(C(=O)N(Cc2ccc(F)cc2)C2CCS(=O)(=O)C2)c1 (stereo not given),461,9.3% (inactive),-23.1% (inactive),92.3,-116% (inactive),219,-0.415 (inactive),-3.8e-05 (inactive),0.0041 (inactive),14.6% (inactive),40.1% (inactive)
Cc1ccc(N2CCN(c3ccc(C)cc3)C(CC(=O)O)C2=O)cc1 (stereo not given),549,-4.7% (inactive),3.3% (inactive),92.3,12.6% (inactive),108,-0.499 (inactive),1.5e-05 (inactive),0.00583 (inactive),5.38% (inactive),4.47% (inactive)
CCN(CC)c1ccc(NC(=O)CN2CCN(CC(=O)Nc3ccccc3F)CC2)cc1,348,3.1% (inactive),5.8% (inactive),104,-45.9% (inactive),113,-0.413 (inactive),-3.8e-05 (inactive),0.00308 (inactive),12.9% (inactive),19.4% (inactive)
COc1ccc(-c2nn3c(-c4cccc(C)c4)nnc3s2)cc1OC,525,10.3% (inactive),-9.4% (inactive),100,-9.3% (inactive),114,-0.419 (inactive),1.9e-05 (inactive),0.00514 (inactive),-18.2% (inactive),-17.1% (inactive)
CC(=O)N(C(C)=O)c1ncc2c([nH]c3ccccc32)c1C#N,320,2.1% (inactive),-79% (inactive),2.8,0.9% (inactive),117,-0.406 (inactive),-2.2e-05 (inactive),0.00457 (inactive),11.7% (inactive),15.6% (inactive)
COc1ccc(C(CNC(=O)c2ccc(OCC3CCCO3)cc2)N2CCOCC2)cc1 (stereo not given),666,0.6% (inactive),-1.9% (inactive),86.2,7.9% (inactive),112,-0.49 (inactive),-4e-05 (inactive),0.00447 (inactive),15.9% (inactive),20.4% (inactive)
O=C1NC(Nc2ccccn2)(C(F)(F)F)C(=O)N1c1ccc(F)cc1 (stereo not given),483,-1.9% (inactive),-9.8% (inactive),110,-79.1% (inactive),111,-0.582 (inactive),-4.6e-05 (inactive),0.00277 (inactive),13.9% (inactive),6.37% (inactive)
O=C1CCCN1CCCNc1ncnc2c1[nH]c1ccc(Cl)cc12,465,0.8% (inactive),-18.4% (inactive),101,-164% (inactive),119,-0.391 (inactive),3.6e-05 (inactive),0.00715 (inactive),-14.5% (inactive),-66.1% (inactive)
COC(=O)CC(C(=O)Nc1cc(C(=O)OC)cc(C(=O)OC)c1)N1CCN(C)CC1 (stereo not given),661,-7.5% (inactive),-3.2% (inactive),99.8,-105% (inactive),107,-0.547 (inactive),-4.3e-05 (inactive),0.00646 (inactive),-2.88% (inactive),9.86% (inactive)
CCOc1ccc2c(c1)c1nnc(SCC(=O)N3CCC(C)CC3)nc1n2C,432,-0.2% (inactive),0.1% (inactive),99.9,-30.2% (inactive),114,-0.326 (inactive),-5.2e-05 (inactive),0.00371 (inactive),-10.6% (inactive),-29.5% (inactive)
COc1ccc(N2C(=O)C(Cl)=C(N3CCCC3)C2=O)cc1,446,10.1% (inactive),-0.8% (inactive),101,25.6% (inactive),100,-0.29 (inactive),-4.2e-05 (inactive),0.00536 (inactive),-5.83% (inactive),-8.61% (inactive)
CN(C)c1ccc(-c2nn3c(-c4ccc(Cl)cc4Cl)nnc3s2)cc1,321,2.6% (inactive),-10.5% (inactive),98.2,42.5% (inactive),96.6,-0.552 (inactive),-3.3e-05 (inactive),0.00528 (inactive),-25.6% (inactive),55.1% (active)
CC(C)(C)C(=O)Cn1c[n+](N)cn1,545,-9.5% (inactive),-3.6% (inactive),118,18.1% (inactive),105,-0.62 (inactive),-3.8e-05 (inactive),0.00385 (inactive),18.9% (inactive),26.2% (inactive)
